High-throughput results: PubChem, The Scripps Research Institute Molecular Screening Center
The list is not random: actives were taken first. Their share in the collection is about 1.1%.
OPRM1-OPRD1 ag – agonists of human mu-delta opioid receptor heterodimerization | 340,000 tested, 0.3% active | activation, % at 9.3 µM | P35372+P41143 | cells, OPRM1-OPRD1 heterodimerization, luminescence; in the data active = activation above about 18%
HTR5A ag ctr – activates human HTR5A in OPRM1-OPRD1 agonist counter-screen | P47898 | HTR5A agonist assay, luminescence, cell-based | activation, % at 9.3 µM | 340,000 tested, 0.61% active | AID 504692; in the data active = activation mostly above about 9.5%, no sharp cut-off; inactive = mostly below about 7.6%
Target sequence (P47898 whole entry, looked up): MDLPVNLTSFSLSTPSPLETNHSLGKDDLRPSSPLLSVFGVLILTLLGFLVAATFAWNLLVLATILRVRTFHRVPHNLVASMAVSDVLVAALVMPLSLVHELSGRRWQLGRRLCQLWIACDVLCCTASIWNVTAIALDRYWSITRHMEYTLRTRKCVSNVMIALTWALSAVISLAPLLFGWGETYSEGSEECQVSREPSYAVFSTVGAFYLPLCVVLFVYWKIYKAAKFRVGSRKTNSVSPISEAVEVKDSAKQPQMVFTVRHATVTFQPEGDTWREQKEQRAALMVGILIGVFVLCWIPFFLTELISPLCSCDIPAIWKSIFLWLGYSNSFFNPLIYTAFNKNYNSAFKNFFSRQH
OPRM1-OPRD1 inv – inverse agonists of human mu-delta opioid receptor heterodimerization. cell-based MOR-DOR heterodimer luminescence, inverse agonism. AID 504357. P35372+P41143. 340,000 tested, 0.21% active. inhibition, % at 9.3 µM; in the data active = inhibition above about 22%, passing the limit was not always enough
HTR5A inv ag – HTR5A inverse agonism, opioid heterodimer counter-screen; AID 504634; HTR5A cell line, luminescence; 340,000 tested, 0.083% active; inhibition, % at 9.3 µM; in the data active = inhibition mostly above about 23%, no sharp cut-off; inactive = mostly below about 18%
Hits are given with their value; . = inactive; + = active, no number.

SMILES	OPRM1-OPRD1 ag	HTR5A ag ctr	OPRM1-OPRD1 inv	HTR5A inv ag
O=C(NCc1ccc(F)cc1)Nc1ccccc1	.	.	.	.
COc1ccc(CN(C)C(=O)c2cccc(NC(=O)CC3SC(N4CCCCC4)=NC3=O)c2)c(OC)c1 (configuration not stated)	.	11	.	.
O=C(/C=C/c1ccco1)N(Cc1ccccc1F)C1CCS(=O)(=O)C1 (configuration not stated)	.	.	.	.
CCCC(=O)NC1=C(C#N)C2(CCCC2)Cc2ccccc21	.	11	.	.
O=C(Cn1c(=O)n(CCC(=O)N2CCCCC2)c(=O)c2sccc21)NCc1ccccc1	.	13	.	.
Cc1ccc(S(=O)(=O)N2CCN(C(=O)c3cc(S(=O)(=O)N4CCOCC4)ccc3Cl)CC2)c(C)c1	.	13	.	.
CSCCC(NS(=O)(=O)c1ccc(C)cc1)C(=O)N1CCN(C(C)=O)CC1 (configuration not stated)	.	.	.	.
COC(=O)c1cc(C(=O)OCC(=O)NCc2cccs2)cc([N+](=O)[O-])c1	.	.	.	.
CC1(C)CC(N=c2cc(-c3ccccc3)oc3ccc(Cl)cc23)CC(C)(C)N1	.	14	.	.
O=C(CC(O)(c1ccccc1)c1ccccc1)Nc1ccccn1	.	.	.	.
O=C(CCc1nc(-c2ccc(F)cc2)no1)Nc1cccc(C(=O)NC2CC2)c1	.	.	.	.
N/C(=N\OC(=O)c1ccc(Cl)c(Cl)c1)c1ccccn1	.	14	.	.
COc1ccc(NC(=O)c2ccc(F)cc2)cc1S(=O)(=O)Nc1cc(C)ccc1Br	.	12	.	.
O=C(CCC(=O)OCC(=O)c1ccc([N+](=O)[O-])cc1)Nc1ccccc1Cl	.	.	.	.
O=C(CCCN=C1NS(=O)(=O)c2ccccc21)OCC(=O)c1ccc(F)cc1	.	.	.	.
O=C(CSc1nc(-c2ccc(F)cc2)cs1)NCC1CCCO1 (configuration not stated)	.	.	.	.
O=C(NCCN1CCCCC1)c1cc(OCC(F)(F)F)ccc1OCC(F)(F)F	.	10	.	.
COc1ccc(CCNS(=O)(=O)c2ccc3c(c2)NC(=O)CS3)cc1OC	.	11	.	.
CC(=O)N(Cc1cc2ccccc2[nH]c1=O)c1ccc(C)cc1	.	9.7	.	.
O=C(c1ccc(Cl)c(S(=O)(=O)N2CCCC2)c1)N1CCN(c2ccccn2)CC1	.	12	.	.
COc1ccccc1CCC(=O)OCC(=O)Nc1c(C)nn(-c2ccccc2)c1C	.	.	.	.
O=C(N/N=C/c1ccccn1)c1ccc(NC(=O)c2ccc(F)cc2)cc1	.	14	.	.
CCN(CC)CCN(C(=O)CCS(=O)(=O)c1ccccc1)c1nc2c(C)cc(C)cc2s1	.	12.6	.	.
CC(=O)c1c(C)[nH]c(C(=O)OCC(=O)c2ccc(C)s2)c1C	.	.	.	.
c1ccc2c(c1)CCN(c1ncnc3c1[nH]c1ccccc13)C2	52	.	.	.
SMILES	OPRM1-OPRD1 ag	HTR5A ag ctr	OPRM1-OPRD1 inv	HTR5A inv ag
O=C(CN1C(=O)C2C3C=CC(C3)C2C1=O)OCC(=O)c1ccc([N+](=O)[O-])cc1 (configuration not stated)	.	.	.	.
CC(C)NC(=O)c1ccc(-n2nc(C(F)(F)F)c3c2CCCC3)cc1	.	13	.	.
O=Nc1c(O)c2ccccc2c2ccccc12	.	12	.	.
CCn1c(C)nc2cc(C(=O)N/N=C(\C)c3ccccc3O)ccc21	.	10	.	.
O=C(c1ccc(Cl)c(S(=O)(=O)N2CCOCC2)c1)N1CCN(c2ccccn2)CC1	.	.	.	.
Cc1c(CCOC(=O)CC23CC4CC(CC(C)(C4)C2)C3)sc[n+]1CC(=O)c1ccccc1	.	13	.	.
Cc1nc2ccccc2c2oc(C(=O)Nc3ccc(C(C)C)cc3)cc12	.	13.8	.	.
Cc1ccc(Nc2ncnc(Cl)c2N)cc1	.	.	.	.
COc1ccc(NS(=O)(=O)c2cc(NC(=O)c3ccc(F)cc3)ccc2OC)cc1	.	.	.	.
COc1ccc(NC(=O)c2[nH]c(C)c(C(C)=O)c2C)cc1	.	12	.	.
C/C(=N/NS(=O)(=O)c1ccccc1)c1c[nH]c2ccccc12	.	12	.	.
Cc1ccc(C(=O)COC(=O)CNC(=O)Cc2ccccc2)cc1	.	.	.	.
C/C(=N/NS(=O)(=O)c1cccc([N+](=O)[O-])c1)c1c[nH]c2ccccc12	.	.	.	.
Cc1cccc(OCC(=O)NCC(=O)N/N=C/c2ccccc2)c1	.	10	.	.
CC(C)N(C(=O)[C@H]1C[C@H](CC(=O)NCCCn2ccnc2)C(=O)N2CCc3c([nH]c4cc(CCC(=O)N(C)C)ccc34)[C@]12C)C(C)C	.	.	.	.
CCc1ccc(S(=O)(=O)c2nnn3c2nc(NCCNC(C)=O)c2ccccc23)cc1	.	11	.	.
Cc1ccc(Nc2nc(N)nc(CCl)n2)c(C)c1	61	63	.	.
Nc1nc(-c2ccc([N+](=O)[O-])cc2)cc(=O)[nH]1	.	.	.	.
COc1cc(OC)c2c(-c3ccccc3)cc(=O)oc2c1C(CCN1CCCC(C)C1)c1ccc(N(C)C)cc1 (configuration not stated)	.	.	.	.
O=C1Nc2ccc(Br)cc2C1=C1CCCCC1	.	.	.	.
Cc1ccc(N(CC(=O)N/N=C/c2cc(C)n(-c3ccccc3)c2C)S(C)(=O)=O)c(C)c1	.	13	.	.
CC(C)NC(=S)N/N=C1\CCCc2ccccc21	.	11	.	.
O=C(Nc1ccncc1)Nc1cccc(C(F)(F)F)c1	.	10	.	.
COc1ccc(/C=C2/CSC/C(=C/c3ccc(OC)c(OC)c3)C2=O)cc1OC	.	.	.	.
COc1cc(C2CC(=O)Oc3cc(C)c(Br)c(C)c32)cc(OC)c1OC (configuration not stated)	.	.	.	.
SMILES	OPRM1-OPRD1 ag	HTR5A ag ctr	OPRM1-OPRD1 inv	HTR5A inv ag
COc1ccccc1OCCC(=O)OCC(=O)Nc1ccc2c(c1)OCCO2	.	8.6	.	.
c1ccc(-c2ncnc3ccccc23)cc1	.	.	.	.
CC1CCc2ccccc2N1CC(=O)Nc1cccc(S(=O)(=O)N2CCCC2)c1 (configuration not stated)	.	.	.	.
NC(=S)N/N=C/c1ccc(-c2cc(Cl)c(Cl)cc2Cl)o1	.	12	.	.
On1ccccc1=S	.	.	+	.
C1N2CN3CN1CN(C2)C3	.	.	.	.
O=C(CN1C(=O)/C(=C/c2ccc(Cl)cc2)SC1=S)NC1C=CS(=O)(=O)C1 (configuration not stated)	.	.	.	.
Cc1ccc(S(=O)(=O)N2CCCCC2)cc1C(=O)OC1CCCCC1=O (configuration not stated)	.	.	.	.
CC1CCCN(CCCNC(=O)c2cc3c(s2)-c2ccccc2OC3)C1 (configuration not stated)	.	11	.	.
COc1ccc(-c2cn3c(C)c(C(=O)Nc4ccncc4)sc3n2)cc1	.	.	.	.
CC1CC(C)CN(CCCNC(=O)CN2C(=O)CSc3ccc(S(=O)(=O)N4CCOCC4)cc32)C1 (configuration not stated)	.	12	.	.
Cc1ccc(NS(=O)(=O)c2ccc(NC(=O)c3cccs3)cc2)cc1	.	8.3	.	.
